DAX1 inh-1: blocks DAX1 repression of SF-1 activated StAR promoter. hit rate 1.1% among 370,000. HEK293T StAR-luciferase reporter, SF-1/DAX-1 repression relief. inhibition, % at 6.8 µM;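 active means inhibition above the mean over all tested compounds plus 3 SD, cut at about 3.6% in these data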;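 further: 0% = DAX-1 cells with DMSO and 100% = cells lacking DAX-1 with DMSO; higher inhibition means more luminescence from relief of DAX-1 repression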
ssDAF-12 act: activates DAF-12 receptor from parasite S. stercoralis; AID 652126; hit rate 1% among 370,000; HEK293 ssDAF-12/GRIP1 lit1-tk-luc reporter, luminescence; % of 3 µM dafachronic acid response; activation, % at 6.8 µM;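 active means activation above the mean over all tested compounds plus 3 SD, cut at about 0.9% in these data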;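 further: 0% = DMSO-only wells and 100% = 3 µM delta7-dafachronic acid wells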
hgDAF-12 ag: hgDAF-12 agonism, primary luciferase screen; hit rate 1.8% among 370,000; AID 687014; activation, % at 6.8 µM; HEK293 GAL4-hgDAF12 UAS-luciferase reporter, agonist luminescence; normalized to butyrate control;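 active means activation above a cutoff set at the mean of all screened compounds plus 3 SD, cut at about 10% in these data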;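 further: 0% = DMSO wells and 100% = sodium butyrate wells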
hcDAF-12 act: H. contortus DAF-12 activation, primary screen; HEK293 hcDAF-12 lit1-tk-luc reporter, luminescence; 0% DMSO, 100% Δ7-dafachronic acid; activation, % at 6.8 µM; hit rate 1.4% among 370,000; AID 652067;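 active means activation above the mean of all tested compounds plus 3 SD, cut at about 5.5% in these data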;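 further: 100% = response to 3 µM Δ7-dafachronic acid high control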
DAX1 inh-2: inhibits human nuclear receptor DAX1 | P51843 | HEK293 Gal4-DAX1 luciferase reporter, luminescence | inhibition, % at 6.75 µM | hit rate 0.99% among 340,000 | AID 504766;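 active means inhibition above the mean over all tested compounds plus 3 SD, cut at about 4.2% in these data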;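 further: 0% = DAX1-transfected cells with DMSO and 100% = empty-vector control cells with DMSO; inhibition shows as a rise in luminescence from relieved DAX1 repression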
Target sequence (P51843 207-470 limits assumed): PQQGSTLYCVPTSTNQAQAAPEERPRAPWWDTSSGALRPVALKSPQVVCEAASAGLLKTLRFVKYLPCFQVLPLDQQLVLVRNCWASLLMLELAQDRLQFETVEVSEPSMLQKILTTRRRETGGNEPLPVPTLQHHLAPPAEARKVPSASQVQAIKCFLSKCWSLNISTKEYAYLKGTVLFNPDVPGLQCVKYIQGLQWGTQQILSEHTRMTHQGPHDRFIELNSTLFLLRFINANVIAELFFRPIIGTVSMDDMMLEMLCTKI
DAX1 conf: confirmation of human DAX1 (NR0B1) inhibitors. shares compounds with DAX1 inh-1. HEK293T StAR-promoter luciferase reporter, SF-1/DAX-1 repression. inhibition, % at 6.8 µM. hit rate 87% among 2,400. AID 652134;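 active means inhibition above the average of every tested compound plus 3 SD, cut at about 3.8% in these data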;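 further: 0% = DAX-1 cells with DMSO and 100% = no DAX-1 control cells with DMSO; active compounds raise luminescence by relieving repression of the StAR reporter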
Target sequence (P51843 whole entry, looked up): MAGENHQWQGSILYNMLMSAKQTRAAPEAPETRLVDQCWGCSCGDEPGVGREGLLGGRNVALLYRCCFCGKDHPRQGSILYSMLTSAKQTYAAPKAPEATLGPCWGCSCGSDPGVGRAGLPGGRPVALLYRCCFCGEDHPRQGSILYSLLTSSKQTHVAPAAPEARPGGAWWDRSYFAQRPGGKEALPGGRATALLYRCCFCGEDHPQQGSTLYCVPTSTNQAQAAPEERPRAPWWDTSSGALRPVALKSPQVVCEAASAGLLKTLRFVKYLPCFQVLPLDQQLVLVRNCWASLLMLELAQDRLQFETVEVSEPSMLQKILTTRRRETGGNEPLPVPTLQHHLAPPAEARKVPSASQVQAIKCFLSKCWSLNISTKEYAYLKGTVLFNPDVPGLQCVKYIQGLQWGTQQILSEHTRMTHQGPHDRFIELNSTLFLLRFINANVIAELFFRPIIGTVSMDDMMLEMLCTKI
SF1 AF2mut Luc: nonselective inhibitor or artifact in SF-1 mutant DAX1 counter-screen. shares compounds with DAX1 inh-1. HEK293 StAR-luciferase, SF-1 AF2 mutant, luminescence. inhibition, % at 6.8 µM. hit rate 78% among 2,400. AID 652136;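 active means inhibition above the mean of all tested compounds plus 3 SD, cut at about 3% in these data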;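 further: 0% = DAX-1 transfected cells with DMSO and 100% = cells without DAX-1 with DMSO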
The depositor's hits bear a star; · = not tested or not shown. An excerpt weighted towards active compounds, which were near 4.1% of everything screened.

SMILES | DAX1 inh-1 | ssDAF-12 act | hgDAF-12 ag | hcDAF-12 act | DAX1 inh-2 | DAX1 conf | SF1 AF2mut Luc
COc1ccc(/C(N)=N/OC(=O)c2cccs2)cc1OC | 8.3* | -1.1 | 7.9 | 0.4 | 3.0 | 6.2* | 6.1*
CNC(=O)[C@@H](NC(=O)[C@H](CC(C)C)[C@H](O)C(=O)NO)C(C)(C)C | -1.4 | -1.4 | -4.6 | -4.2 | · | · | ·
ClCCn1cnc2c(SCc3ccccc3)ncnc21 | 7.5* | -1.3 | -1.6 | 1.2 | -3.8 | -1.1 | -5.9
COc1ccc(C(=O)/C=C/c2ccccc2)c(O)c1 | 0.6 | -1.0 | 8.2 | 0.8 | 0.9 | · | ·
CCCCc1c(-c2ccccc2OC)ncn1Cc1ccc(Cl)cc1Cl | 2.6 | -0.7 | -1.5 | 0.6 | · | · | ·
CCOc1cc(N2CCC(O)CC2)ccc1Nc1ncc2c(n1)N(C)c1ccccc1C(=O)N2C | 5.9* | -0.4 | -8.2 | 3.6 | · | -0.5 | -9.4
O=C(O)c1cc(N/N=C/c2ccc3c(c2)OCO3)ccc1Cl | 6.7* | -0.6 | 10.3 | 6.0* | -1.6 | 6.3* | 3.1*
O=S1(=O)CC(N2CCN(Cc3ccccc3F)CC2)CN1Cc1cn(Cc2cccc(Cl)c2)nn1 (configuration not stated) | -3.4 | -1.6 | -4.0 | -2.6 | · | · | ·
O=C(O)c1ccccc1Cc1ccc2c(c1)CCCC2 | -0.7 | -1.1 | 3.7 | -0.2 | -0.9 | · | ·
CCC1Oc2ccccc2N(CC(=O)N2CC(C)CC(C)C2)C1=O (configuration not stated) | 0.0 | -1.5 | 4.1 | 0.0 | -0.2 | · | ·
CC(=O)c1c(C)[nH]c(C(=O)Nc2ccc(C)c(C)c2)c1C | 4.6* | 0.2 | 8.8 | 0.7 | 1.9 | 10.4* | 7.4*
O=C(COc1ccc(Cl)cc1Br)NC(=O)NC1CCCC1 | 8.0* | -0.8 | 12.7* | 0.8 | 3.4 | 7.9* | 5.3*
Cc1nc2sc(C(=O)c3ccccc3)c(N)c2c(C)c1C | -0.6 | -1.1 | 6.0 | -0.3 | 1.3 | · | ·
CN1CCN(c2ccc(NC(=O)c3ccc4ccccc4c3)cc2)CC1 | 8.2* | -0.5 | 8.6 | 2.9 | 0.3 | 10.2* | 0.2
Cn1c(Cc2nc3ccccc3n2C)nc2ccccc21 | -0.5 | -1.1 | -1.0 | -1.1 | 0.4 | · | ·
O=C(CSc1nnc(-c2ccccc2)n1-c1ccc(Cl)cc1)NN=Cc1c[nH]c2ccccc12 | -1.7 | -0.1 | -3.9 | 2.1 | · | · | ·
COC(=O)c1ccc(Cn2ccc3ccc(-c4ccc5ccn(C(=O)c6ccccc6C)c5c4)cc32)cc1 | -0.1 | -1.2 | 3.2 | -1.1 | · | · | ·
Cc1cccnc1NC(=O)c1sc2ccccc2c1Cl | 10.1* | -0.1 | 13.2* | 3.5 | 1.2 | 11.3* | 5.3*
O=C(Nc1ccc(F)c(F)c1)c1ccc2c(c1)OCO2 | 2.9 | -0.8 | 6.0 | 2.5 | 1.4 | · | ·
CC(=O)Nc1ccc(NC(=O)COc2ccc3c(c2)CCC3)cc1 | 0.2 | -1.3 | -0.6 | 0.2 | 1.9 | · | ·
Cc1cc(NC(=O)COc2ccc3ccccc3c2Br)no1 | 6.0* | -0.7 | 9.2 | 3.0 | 0.8 | 5.6* | 6.0*
Cc1ccc(F)cc1NC(=O)COC(=O)c1ccc2ncsc2c1 | 4.7* | -0.1 | 3.3 | 0.6 | -0.4 | 3.6 | 0.5
CSc1ccccc1OCc1cc(C(=O)N(C)Cc2ccc3nsnc3c2)no1 | 5.3* | -0.1 | 11.4* | 5.3 | 3.0 | 6.5* | 3.1*
COP(=O)(OC)C(NC(=O)OCc1ccccc1)C(C)C (configuration not stated) | -0.2 | -0.1 | 0.2 | -0.6 | · | · | ·
Cc1ccc2nc(-c3cccc(N)c3)[nH]c2c1 | 3.6 | -0.3 | 9.7 | 4.8 | -1.5 | · | ·
SMILES | DAX1 inh-1 | ssDAF-12 act | hgDAF-12 ag | hcDAF-12 act | DAX1 inh-2 | DAX1 conf | SF1 AF2mut Luc
O=C(COc1ccc(Cl)cc1Cl)NC(=O)NC1CCCC1 | 5.0* | -0.5 | 12.3* | 3.2 | 0.4 | 4.1* | 1.0
CCCCNC(=O)C(NC(=O)c1cccc(C(F)(F)F)c1)C(=O)c1ccccc1 (configuration not stated) | -1.4 | -0.8 | -0.5 | -1.6 | · | · | ·
COc1cccc(-c2cc(C(=O)N3CCc4ccccc4C3)no2)c1 | -0.5 | -1.3 | 3.0 | 0.8 | 0.8 | · | ·
CS(=O)(=O)c1cccc(C(=O)Nc2ccc(-c3nc4ccccc4[nH]3)cc2)c1 | 7.2* | -0.8 | -3.2 | -2.1 | -1.0 | 6.7* | -1.9
O=C(c1cc(COc2c(F)cccc2F)on1)N1CCCCCC1 | 4.8* | -0.5 | 6.5 | 1.1 | 0.1 | 4.6* | 3.0*
O=C(Nc1ccc2ccccc2c1)c1cnccn1 | 5.5* | 0.9 | 10.9* | 6.4* | 1.5 | 14.4* | 7.9*
Cc1ccc(CN[C@@H]2CC[C@@]34CCCN3C(=O)CCC[C@H]4C2)cc1 | · | -1.2 | 1.9 | 0.1 | · | · | ·
CCCCN(CC)CCCNC(=O)c1cc2c(=O)n(C)c3ccccc3c2n1C | 4.7* | -1.6 | 0.9 | -0.9 | 3.2 | 8.7* | 1.9
Cc1cccc(N(C)S(=O)(=O)c2ccc(-c3cnc(C4CC4)o3)cc2)c1 | 7.6* | -0.4 | -4.9 | -3.4 | 0.6 | 15.1* | -5.3
O=C(NCc1ccccc1)[C@H]1CCCN1C(=O)[C@H]1CCCN1C(=O)c1ccc(F)c(C(F)(F)F)c1 | -0.2 | -0.1 | -0.8 | -1.6 | · | · | ·
c1ccc(-n2ncc3c(NC4CCCCCC4)ncnc32)cc1 | 5.7* | -0.6 | 10.8* | -0.1 | 5.9* | 10.2* | 5.7*
COc1ccc(NC(=O)C2(C)CCN2Cc2cccc(OC)c2OC)cc1OC (configuration not stated) | -0.9 | -0.7 | -5.6 | -2.2 | · | · | ·
CC(C)(C)NC(=O)C(c1cccnc1)N(C(=O)c1ccc(Cl)nc1)C1CCCC1 (configuration not stated) | 0.0 | -1.0 | 0.3 | -1.2 | -0.3 | · | ·
CCc1ccc(OCC(=O)O/N=C(\N)c2ccncc2)c(Br)c1 | 7.6* | 0.4 | 12.2* | 5.2 | 1.8 | 7.0* | 4.8*
CC(=O)Nc1ccc(/C=N\NC(=O)c2cccc(S(=O)(=O)N(C)C)c2)cc1 | -0.3 | -0.8 | -0.5 | 0.3 | · | · | ·
CC(C)CC(=O)Nc1ccc2oc(-c3cccnc3)nc2c1 | 1.7 | -0.9 | 6.4 | 0.5 | 1.6 | · | ·
O=C(c1cc(COc2ccc(F)cc2Cl)on1)N1CC2C[C@@H]3CC1C[C@H](C2)C3 | 5.7* | -0.4 | 12.9* | 2.8 | 1.1 | 5.8* | 2.0
COc1ccc2cc(C(=O)NC3CCCCC3)c(=O)oc2c1 | 0.2 | 0.3 | -0.2 | -1.3 | 0.1 | · | ·
CC(=O)c1sc(NC(=O)c2ccc(Br)o2)nc1C | 4.6* | 2.1* | 7.1 | 3.3 | 0.0 | 4.1* | 5.4*

Screening data as filed in PubChem BioAssay.
